# ERp5 block: ERp5 (human) disulfide isomerase inhibition; actives 0.05% (n = 350,000); Q15084; inhibition, % at 9.99 µM; ERp5 insulin aggregation, absorbance 650 nm, 90 min;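 active = mean replicate inhibition above about 25%, with every replicate also reaching it, limit read from the data, passing the limit was not always enough; inconclusive = only one of those two criteria met; inactive = neither criterion met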
# DENV2 CPE: inhibitors of DENV2 cytopathic effect; actives 1.7% (n = 350,000); DENV2-infected cells, cytopathic effect rescue, plate reader; AID 651640; CPE inhibition, % at 9.99 µM; in the data active = CPE inhibition above about 20%, passing the limit was not always enough; inconclusive = no clear call, values can overlap the other calls; tested in BHK-21 cells
# Rtt109 HAT inh: inhibitors of Candida albicans Rtt109/Vps75 histone acetyltransferase; purified Rtt109/Vps75, ThioGlo CoA-SH fluorescence, 4 h; inhibition, % at 34.9 µM; actives 0.16% (n = 330,000); AID 540336;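 active = inhibition of at least 50% in every replicate; inconclusive = best replicate reaches 50% inhibition but some replicates fall short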
# Target sequence (Q5AAJ8 whole entry, looked up): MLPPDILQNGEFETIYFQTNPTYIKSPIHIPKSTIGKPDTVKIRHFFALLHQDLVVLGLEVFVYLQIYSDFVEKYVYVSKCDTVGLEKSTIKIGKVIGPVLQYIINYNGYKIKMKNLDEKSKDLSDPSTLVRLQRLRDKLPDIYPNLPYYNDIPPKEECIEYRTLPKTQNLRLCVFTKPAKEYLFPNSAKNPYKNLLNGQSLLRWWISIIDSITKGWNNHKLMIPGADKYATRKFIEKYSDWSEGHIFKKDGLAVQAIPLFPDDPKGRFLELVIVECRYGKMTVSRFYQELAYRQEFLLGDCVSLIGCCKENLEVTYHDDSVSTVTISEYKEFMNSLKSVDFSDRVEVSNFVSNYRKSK
# SIRT5 block: blocks human SIRT5 desuccinylation of peptide | Q9NXA8 | Purified SirT5, succinyl-peptide AMC, trypsin-coupled fluorescence | inhibition, % at 15 µM | actives 1.1% (n = 330,000); in the data active = inhibition above about 15%; inconclusive = no clear call, values can overlap the other calls
# PDI inh: PDI (human) enzyme inhibition; P07237; PDI insulin aggregation turbidity, A650, 90 min; inhibition, % at 10 µM; actives 0.052% (n = 350,000);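 active = mean inhibition across replicates of 30% or more, whatever share of single replicates reach that level; inconclusive = mean inhibition below 30% while every single replicate reaches 30%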
# Numbers stand for hits; n = inactive; u = inconclusive; x = no result shown; ! = not active in a repeat. An excerpt weighted towards active compounds, which were near 2.3% of everything screened.
SMILES,ERp5 block,DENV2 CPE,Rtt109 HAT inh,SIRT5 block,PDI inh
Cc1ccc(S(=O)(=O)N(C)C[C@@H]2OCCCC[C@@H](C)Oc3ccc(NS(=O)(=O)c4ccc(Cl)cc4)cc3C(=O)N([C@@H](C)CO)C[C@H]2C)cc1,n,n,x,25,x
CCNC(=O)C[C@H]1CC[C@H]2[C@@H](COc3ccc(NS(=O)(=O)c4ccccc4C)cc3C(=O)N2C)O1,n,n,x,18,x
C[C@H](CO)N1C[C@H](C)[C@H](CN(C)Cc2ccncc2)Oc2c(NC(=O)C3CCOCC3)cccc2C1=O,n,n,x,n,x
Cc1ccccc1-c1ccc([C@H]2[C@@H](CO)N3CCCCN(C(=O)Nc4cccc(F)c4)C[C@H]23)cc1,n,45,x,n,x
C[C@@H]1CN([C@H](C)CO)S(=O)(=O)c2ccc(C3=CCCCC3)cc2O[C@H]1CN(C)C(=O)C1CCC1,n,n,x,n,x
COCC(=O)Nc1ccc2c(c1)[C@H]1C[C@@H](CC(=O)NCc3ccccc3)O[C@@H](CO)[C@H]1O2,n,n,x,n,x
C[C@@H]1CN([C@H](C)CO)C(=O)c2cccc(NS(=O)(=O)c3cn(C)cn3)c2O[C@@H]1CN(C)Cc1ccccc1,n,n,x,n,x
COc1ccccc1S(=O)(=O)N[C@H]1CC[C@@H](CC(=O)N2CCN(C)CC2)O[C@H]1CO,n,n,x,n,x
CCCC(=O)Nc1ccc2c(c1)OC[C@@H](C)N(Cc1cccc(F)c1)C[C@H](C)[C@H](OC)CN(C)C2=O,n,n,x,n,x
Cc1cc(S(=O)(=O)NC(=O)[C@H]2O[C@@H](n3ccc(=O)[nH]c3=O)[C@H](O)[C@@H]2O)ccc1Br,n,20,x,n,x
C[C@@H]1CCCCO[C@@H](CN(C)C(=O)Nc2ccc3c(c2)OCO3)[C@@H](C)CN([C@H](C)CO)C(=O)c2cc(NS(=O)(=O)c3cccs3)ccc2O1,n,n,x,n,x
CC(C)CC#Cc1cnc2c(c1)C(=O)N([C@H](C)CO)C[C@@H](C)[C@H](CN(C)C(=O)C1CCOCC1)O2,n,38,x,n,x
CCS(=O)(=O)N1CCCCN2[C@H](CO)[C@@H](c3ccc(-c4ccc(C#N)cc4)cc3)[C@@H]2C1,n,65,x,n,x
COCCOC(=O)N1C(=O)[C@@]2(c3cc(C#CCCO)ccc31)[C@H](C(=O)N1CCN(c3ncccn3)CC1)[C@H]1C(=O)O[C@H](c3ccccc3)[C@H](c3ccccc3)N1[C@@H]2c1ccccc1OCCO,n,n,x,n,x
CC(C)(C)NC(=O)c1cccc(NC(=O)c2ccc3c(c2)C(=O)N(C(C)(C)C)C3=O)c1,n,44,n,n,n
Cc1ccc(-n2c(O)c(C=NCc3ccccn3)c3ccccc3c2=O)cc1C,n,n,62,n,n
COc1ccccc1NC(=O)N1C[C@H]2[C@@H](c3ccccc31)[C@@H](CO)N2C(=O)c1ccccc1,n,x,x,n,x
COc1ccc(-c2ccc([C@@H]3[C@H]4CN(C(=O)C5CC5)CC(=O)N4[C@H]3CO)cc2)cc1,n,31,x,n,x
COc1ccccc1S(=O)(=O)N(C)C[C@@H]1Oc2cc(C#CCC3CCCC3)ccc2S(=O)(=O)N([C@@H](C)CO)C[C@H]1C,n,n,x,n,x
C[C@@H]1CN([C@@H](C)CO)C(=O)c2cc(NS(=O)(=O)c3cn(C)cn3)ccc2O[C@@H](C)CCCCO[C@@H]1CN(C)C(=O)Cc1ccccc1,n,63.2,x,n,x
CC(c1ccccc1)n1c(N2CCNCC2)nc2c1c(=O)[nH]c(=O)n2C (configuration not stated),n,n,65,n,n
CCOC(=O)C1(C)CCN1C(=O)c1cccc(Cl)c1 (configuration not stated),n,n,x,32.1,n
O=C(NCC[C@@H]1CC[C@H](NC(=O)c2ccccc2F)[C@@H](CO)O1)c1ccc2c(c1)OCO2,n,u,x,16.4,x
CO[C@@H]1CN(C)C(=O)c2ccc(NC(=O)C3CC3)cc2OC[C@@H](C)N(C(=O)c2ccccn2)C[C@H]1C,n,n,x,x,x
C[C@@H]1CCCCO[C@@H](CN(C)C(=O)Nc2cccc3ccccc23)[C@H](C)CN([C@@H](C)CO)C(=O)c2cc(NC(=O)c3ccccc3)ccc2O1,n,n,x,16.9,x
SMILES,ERp5 block,DENV2 CPE,Rtt109 HAT inh,SIRT5 block,PDI inh
Nc1c(N(Cc2ccco2)C(=O)c2ccc(Cl)cc2)c(=O)[nH]c(=O)n1Cc1ccccc1,n,n,n,n,n
CC(C)NC(=O)Nc1ccc2c(c1)C(=O)N([C@H](C)CO)C[C@H](C)[C@@H](CN(C)S(=O)(=O)c1cn(C)cn1)OCCCC[C@@H](C)O2,n,n,x,n,x
C[C@@H]1CCCCO[C@@H](CN(C)C(=O)Nc2ccc3c(c2)OCO3)[C@@H](C)CN([C@@H](C)CO)C(=O)c2cc(NC(=O)Nc3cccc4ccccc34)ccc2O1,n,61.0,x,n,x
CCCNC(=O)[C@H]1N[C@H]2c3ccc(C4=CCCCC4)c(=O)n3C[C@H]2[C@@H]1CO,n,n,x,17,x
O=C(NS(=O)(=O)c1ccccc1[N+](=O)[O-])[C@H]1O[C@@H](n2ccc(=O)[nH]c2=O)[C@H](O)[C@@H]1O,n,n,x,n,x
O=C(N[C@H]1CC[C@H](CCn2cc(C3(O)CCCC3)nn2)O[C@@H]1CO)C1CC1,n,n,x,n,x
CCOc1ccc(CCN2C(=O)C(=O)N([C@@H](Cc3ccccc3)CN3CCC[C@@H]3CN3C(=O)C(=O)NC[C@@H]3Cc3ccc(O)cc3)C[C@@H]2Cc2ccccc2)cc1,n,n,x,38,x
CN(C)CC(=O)N1[C@H](CO)[C@@H](c2ccc(C#CC3CCCC3)cc2)[C@@H]1C#N,n,34,x,n,x
C[C@@H]1CN([C@@H](C)CO)S(=O)(=O)c2ccc(C3=CCCC3)cc2O[C@H]1CN(C)C(=O)CN(C)C,n,n,x,n,x
C[C@@H]1CCCCO[C@H](CN(C)Cc2ccncc2)[C@@H](C)CN([C@@H](C)CO)C(=O)c2cc(NC(=O)Nc3ccccc3)ccc2O1,n,u,x,n,x
C[C@H](CO)N1C[C@H](C)[C@@H](CN(C)Cc2ccc(C(=O)O)cc2)Oc2ccc(NC(=O)c3ccncc3)cc2C1=O,n,n,x,n,x
CC(C)CC#Cc1ccc2c(c1)O[C@H](CN(C)C(=O)c1cccc(F)c1)[C@@H](C)CN([C@@H](C)CO)S2(=O)=O,n,24,x,18,x
COc1ccc(C#Cc2ccc([C@H]3[C@@H](CO)N4C(=O)CN(C(C)=O)C[C@H]34)cc2)cc1,n,n,x,26.3,x
CCC(=O)N1Cc2cc(C(=O)NCC(F)(F)F)nc(-c3cccc(-c4cncnc4)c3)c2[C@@H]1CCO,n,n,x,n,x
COc1ccc(-c2cnc3c(c2)C(=O)N([C@H](C)CO)C[C@@H](C)[C@@H](CN(C)C)O3)cc1,n,n,x,n,x
Cc1ccccc1C1=C/C(=C(\SS/C(C(=O)c2ccc(OCC(=O)O)c(Cl)c2Cl)=C2\C=C(c3ccccc3C)SS2)C(=O)c2ccc(OCC(=O)O)c(Cl)c2Cl)SS1,n,n,n,69,n
COc1ccccc1CNC(=O)C[C@@H]1C[C@H]2c3cc(NC(=O)Nc4ccc(C(F)(F)F)cc4)ccc3O[C@H]2[C@@H](CO)O1,n,36,x,n,x
COc1ccc(S(=O)(=O)N(C)C[C@@H]2Oc3c(NC(=O)C4CCOCC4)cccc3C(=O)N([C@H](C)CO)C[C@H]2C)cc1,n,x,x,n,x
COCCOC(=O)N1C(=O)[C@@]2(c3cc(C#CCCO)ccc31)[C@H](c1ccccc1OCCO)N1[C@H](c3ccccc3)[C@H](c3ccccc3)OC(=O)[C@H]1[C@@H]2C(=O)N1CCN(c2ncccn2)CC1,n,n,x,19.0,x
C[C@H]1CN([C@@H](C)CO)S(=O)(=O)c2ccc(C3=CCCC3)cc2O[C@@H]1CN(C)S(=O)(=O)c1cn(C)cn1,n,n,x,n,x
C[C@@H]1CN([C@@H](C)CO)C(=O)c2cc(NC(=O)Cc3cn(C)c4ccccc34)ccc2O[C@@H]1CN(C)Cc1ccc(C(=O)Nc2ccccc2N)cc1,n,n,x,x,x
